The full list was thinned out, with hits kept by preference.
mHTT CaM bind = mutant huntingtin-calmodulin interaction inhibitors – biochemical, AlphaScreen, primary screen. P42858. AlphaScreen His-mHTT/GST-CaM binding, luminescence. inhibition, % at 15 µM. 190,000 compounds, 3.6% hits. AID 1671202, 2021
Pf apPOL block = Pf-apPOL inhibitors, biochemical, fluorescence; Plasmodium falciparum apicoplast DNA polymerase (apPOL); Recombinant Pf-apPOL, molecular beacon fluorescence, 1.5 h; inhibition, % at 10 µM; 210,000 compounds, 0.25% hits
Each line names hits and unclear results; the compound was inactive in the other large screens. Cut-off read from the data, not from the text of the source: active = inhibition above about 50%; inactive = the rest.

O=C(CSc1nccn1-c1cccc(Cl)c1)Nc1cccc(C(F)(F)F)c1	mHTT CaM bind 61
CC(=O)N1c2ccccc2NC2=C(C(=O)CC(C)(C)C2)C1CC1CC=C(C)C1(C)C (stereo not drawn)	none
COc1ccc(C2=N/C(=C\C(C)=C\c3ccccc3)C(=O)O2)cc1Br	none
CC(C)(C)CC(C)(C)N=C1Nc2ccc(Cl)cc2NC12C[C@H]1CCC(=O)N3CC[C@@H](C2)[C@@H]13 (stereo partly drawn)	mHTT CaM bind 94.9
CC(C)C(=O)NC(c1ccco1)c1cc(Cl)c2cccnc2c1O (stereo not drawn)	none
COc1ccc(C)cc1NC(=O)Cn1nc2c(cc1=O)CCCC2	none
COc1cccc(C(=O)NC(c2ccc(OC)c(OC)c2)c2cc(Cl)c3cccnc3c2O)c1 (stereo not drawn)	mHTT CaM bind 52.0
Clc1ccc(OCCCN2CCOCC2)cc1	none
O=C(CN1C(=O)C(c2ccc(F)cc2)=NC12CCCC2)Nc1ccc(Cl)cc1	none
Nc1ccc(-c2nc3ccccc3n2CCCOc2ccccc2)cc1	mHTT CaM bind 51
N#C/C(=C\c1ccc(I)o1)c1nc2ccccc2[nH]1	none
O=C(Nc1cc(Cl)ccc1O)c1cccc(S(=O)(=O)N2CCCC2)c1	mHTT CaM bind 51
Oc1ccc2ccccc2c1N=Nc1ccccc1	mHTT CaM bind 84 (no result: Pf apPOL block)
COCCCNC(=O)C1(C)CCC(=O)N1c1ccc(F)cc1 (stereo not drawn)	none
O=[N+]([O-])c1cccc(Cl)c1N1CCN(c2ccc([N+](=O)[O-])c3cccnc23)CC1	none
COc1ccccc1CNC(=O)C1=C2CCCN2c2ccc(F)cc2S1(=O)=O	none
O=c1c2ccccc2c(-c2ccc(Cl)cc2)nn1-c1cc(N2CCNCC2)ccc1[N+](=O)[O-]	mHTT CaM bind 98
C=C1CCN([C@@H](CC(C)C)C(=O)NCc2cc(OC)c(OC)c(OC)c2)S(=O)(=O)c2ccccc21	none
O=C(Nc1ccc(Cl)c(Cl)c1)c1cc(S(=O)(=O)NC2CCCC2)ccc1F	mHTT CaM bind 93.0
CNS(=O)(=O)CCCOc1cccc2c1OC(C)(C)C2	none
COc1ccc(NC(=O)CN(c2ccc(Cl)cc2)S(C)(=O)=O)cc1Cl	none
Brc1ccc(C2Oc3ccccc3C3CC(c4cccs4)=NN32)o1 (stereo not drawn)	mHTT CaM bind 100
O=C(c1ccccc1Cl)N1CCN(c2cccc(Cl)c2)CC1	none
N=c1c2c(-c3ccccc3)c(-c3ccccc3)n(Cc3ccco3)c2ncn1Cc1ccco1	mHTT CaM bind 99
Cc1ccc(C)c(C(C)Sc2ncccc2C(=O)O)c1 (stereo not drawn)	none (no result: mHTT CaM bind)
Nc1nc2ccccc2n1CCOc1ccc(Cl)cc1	none
CC1C(=O)N2CCCc3cc(NC(=O)C(=O)NCCc4c[nH]c5ccccc45)cc1c32 (stereo not drawn)	mHTT CaM bind 76.5
Cc1ccc(NC(=O)N2CCC3(CC2)Nc2cc(F)ccc2-n2cccc23)cc1	mHTT CaM bind 61
O=C(NC(Nc1ccc([N+](=O)[O-])cc1)C(Cl)(Cl)Cl)c1cccs1 (stereo not drawn)	none
CC1=NN(c2cc(C(=O)O)cc(C(=O)O)c2)C(=O)/C1=C/c1ccc(N(C)C)cc1	none
O=C(c1ccccc1)N1CCC(CCNS(=O)(=O)c2ccc(F)c(Cl)c2)CC1	none
COc1ccc(Cl)cc1CN1CCN(c2ccc(N3C(=O)CC(C)C3=O)cc2[N+](=O)[O-])CC1 (stereo not drawn)	mHTT CaM bind 73.0
CCN(CC)C(=O)CNC(=O)c1nn(-c2ccc(OC)c(OC)c2)c(=O)c2ccccc12	none
Cc1ccc(CN2C(=O)NC3(CCN(C(=O)c4ccc5c(c4)OCO5)CC3)C2=O)cc1	none
Cc1cccc(N2C(=O)NC(=O)/C(=C\c3cn(CC(=O)N4CCCC4)c4ccccc34)C2=O)c1C	none
CCCC(=O)NC(c1ccccc1)c1cc(Cl)c2cccnc2c1O (stereo not drawn)	none
O=C1c2cccc([N+](=O)[O-])c2C(=O)N1CNc1ccc(Cl)c(Cl)c1	none
O[C@H]1C[C@H](c2ccc(Cl)cc2)N(CC2CCCCC2)C[C@@H]1n1cc(C2CC2)nn1	mHTT CaM bind 80
Cn1c(C2CCN(S(=O)(=O)c3ccc(C(F)(F)F)cc3)C2)nc2ccncc21 (stereo not drawn)	none
O=C(Nc1nnc(Cc2ccc(Cl)cc2)s1)c1ccccc1I	none
Cc1ccc(N2CCN(c3ccc(N4C(=O)COCC4=O)cc3[N+](=O)[O-])CC2C)cc1 (stereo not drawn)	none
COc1ccc(C(=O)ON=C2C(C)=CC(=O)C=C2C)cc1	mHTT CaM bind 55.0
CC1CCN(CC2CCN(S(=O)(=O)c3cccc(C#N)c3)CC2)CC1	none
N#C/C(=C\c1ccc(O)c(O)c1)c1nc(-c2ccc3c(c2)OCO3)cs1	mHTT CaM bind 98
COc1cc(C2C(C#N)=C(N)Oc3n[nH]c(-c4cccs4)c32)cc(OC)c1O (stereo not drawn)	none

Screening results: PubChem BioAssay, University of Kansas High Throughput Screening Laboratory
